Hits are enriched below; roughly 19% of the tested compounds scored in any of these assays.
TDP1 cell CPT: DT40-hTDP1 cell growth loss with CPT | chicken DT40 Tdp1-/-;hTDP1 cells + 20 nM CPT, ATP luminescence, 48 h | Potency, µM (titrated, usually from 46.2 µM), for inactives: at the top dose activity change, negative = growth inhibition, actives largely listed as inhibitors | hit rate 12% among 420,000 | AID 686979; also: potency is read from the fitted curve at half-maximal effect; nearly all actives have a fitted effect of over 55% in size
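Chicken DT40 Tdp1-/- cells stably complemented with human TDP1 were seeded at 400 cells/well in medium containing 20 nM camptothecin, exposed to pin-transferred compounds, and grown at 37 °C for at least 48 hr. Viability was read as ATP luminescence.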
HT1080-NT tox: kills 2HG-producing HT-1080-NT fibrosarcoma cells; HT-1080-NT fibrosarcoma viability, CellTiter-Glo ATP luminescence, 48 h; Potency, µM (series often up to 46.1 µM), inactives show at the top dose activity, negative = less viability, most hits filed as cytotoxic; hit rate 1.6% among 360,000; AID 686970;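 also: NT is the 2HG producing partner of a matched IDH1 knockdown line; potency is read from the fitted curve at half-maximal effect; 0% = DMSO-treated cells and -100% = media-only wells without cells; nearly all actives have a fitted effect of over 55% in size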
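Viability by CellTiter-Glo luminescence after 48 h compound exposure at 37C of HT-1080-NT cells (750/well, RPMI, 5% FBS). % activity scaled between DMSO wells and medium-only wells, then curve-fitted and categorized by curve class.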
uPA generation: cell surface uPA generation inhibition; cell surface uPA generation assay, qHTS; Potency, µM (doses to about 38.3 µM), inactives show top-dose activity change, negative = inhibition, most hits filed as inhibitors; hit rate 0.31% among 330,000; AID 540303; active = well fitted inhibition curve with a large enough effect; inconclusive = small, poorly fitted or top-dose-only effect; inactive = no such curve, though single readings can be large or run the other way; tested in mouse RAW 264.7 cells; also: potency is read from the fitted curve at half-maximal effect; nearly all actives have a fitted effect of over 55% in size
TDP1 cell noCPT: qHTS for Inhibitors of human tyrosyl-DNA phosphodiesterase 1 (TDP1): qHTS in cells in absence of CPT; DT40 Tdp1-/- hTDP1 cells, no CPT, ATP luminescence, 48 h; Potency, µM (highest dose often 46.2 µM), without a hit: at the highest dose activity change, negative = growth inhibition, most hits filed as inhibitors; hit rate 15% among 420,000; AID 686978, 2013; also: potency is read from the fitted curve at half-maximal effect; nearly all actives have a fitted effect of over 55% in size
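Camptothecin absent (DMSO only). Human TDP1-complemented DT40 knockout cells, 400 cells/well, 37 °C for minimum 48 hr; ATP measured via CellTiter-Glo, 30 min dark incubation, luminescence.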
IL-1B inflam inh: inhibitors of inflammasome signaling (IL-1 beta secretion) | THP-1 LPS/ATP IL-1B secretion, AlphaLISA, 16 h; active compounds read low | AID 743279 | hit rate 4.7% among 360,000 | activity change, % at 57.5 µM; in the data active = activity change below about -50%; inconclusive = mostly about -30% to -49%
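Secreted IL-1B measured by AlphaLISA bead assay after 16 h compound exposure of THP-1 cells; compounds (final up to 57.5 uM) added 1 h before LPS (250 ng/mL) and ATP (1.25 mM) stimulation; lower signal means less secretion.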
HT1080 IDH1KD tx: toxicity to HT-1080 IDH1 knockdown cells (counter line); HT-1080 IDH1 knockdown viability, ATP luminescence, 48 h; Potency, µM (titrated, usually from 46.1 µM), for the others: at the top dose activity, negative = toxicity, actives largely listed as cytotoxic; hit rate 2% among 360,000; AID 686971;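 also: potency is read from the fitted curve at half-maximal effect; 0% = DMSO wells and -100% = cell-free medium wells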
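Cytotoxicity counter-line: IDH1KD HT-1080, 48 h, CellTiter-Glo. Curves classed by r2, magnitude and activity.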
* marks the source's active call; other numbers are inactive results; [ ] = another dose, or the depositor's remark. Unless noted, calls follow the shape of the dose curve; as a rule, active = well fitted curve in the direction sought with a large enough effect; inconclusive = small, poorly fitted or top-dose-only effect, or another doubt; inactive = no such curve, though single readings can be large; an effect the other way counts as inactive or inconclusive. Unless noted, % is scaled to controls: 0 for no effect and ±100 for the full control effect.

What do the screens show for `Nc1cc(N)[nH]c(=S)n1`?
TDP1 cell CPT: 0.9%; TDP1 cell noCPT: -8.3%

How did Cc1cccc(-c2nc3c4c(-c5ccccc5)c(-c5ccccc5)oc4ncn3n2)c1 do in these assays?
TDP1 cell CPT: -20.2%; TDP1 cell noCPT: 3.0%

What do the screens show for `Cc1cccc(NC(=O)c2cnn(-c3ccccc3)c2C)c1C`?
TDP1 cell CPT: -8.3%; HT1080-NT tox: 5.3%; uPA generation: 4.4%; TDP1 cell noCPT: -23.4%; IL-1B inflam inh: inconclusive; HT1080 IDH1KD tx: -3.2%

What do the screens show for `COc1ccc(NC(=O)c2c(C)nn(Cc3ccccc3)c2Cl)cc1S(=O)(=O)N1CCOCC1`?
TDP1 cell CPT: -29.7%; HT1080-NT tox: -10.7%; uPA generation: -16.8%; TDP1 cell noCPT: -27.4%; IL-1B inflam inh: 0.6; HT1080 IDH1KD tx: -8.5%

What do the screens show for `CC(=O)N1CCCc2cc(S(=O)(=O)N3CCCC(C(=O)Nc4ccc(C)c(F)c4)C3)ccc21` (configuration not stated)?
TDP1 cell CPT: inconclusive; TDP1 cell noCPT: 20.6µM*

What do the screens show for `COc1ccc(N=C2C(=Nc3ccc(OC)cc3)N(c3ccc(N(C)C)cc3)C(=S)N2c2ccc(OC)cc2)cc1`?
TDP1 cell CPT: 0.651µM*; HT1080-NT tox: inconclusive; uPA generation: inconclusive; TDP1 cell noCPT: 1.03µM*; IL-1B inflam inh: 72.2; HT1080 IDH1KD tx: inconclusive

What do the screens show for `CCc1ccc(NC(=O)N(Cc2cccnc2)Cc2ccco2)cc1`?
TDP1 cell CPT: -17.7%; HT1080-NT tox: 10.5%; TDP1 cell noCPT: -13.7%; IL-1B inflam inh: -15.6; HT1080 IDH1KD tx: -14.0%

How did CCC(=O)N1c2ccc(S(=O)(=O)NCc3ccc(F)cc3)cc2CC1C (configuration not stated) do in these assays?
TDP1 cell CPT: 14.6µM*; TDP1 cell noCPT: 11.6µM*

Results for O=C(c1ccco1)N1CCC2(CC1)CN(c1ccc(-c3ccccc3)cc1)C2 ?
TDP1 cell CPT: 7.31µM*; TDP1 cell noCPT: 9.2µM*

Results for CN(Cc1ccccc1)S(=O)(=O)c1ccc(NC(=S)NC(=O)C2CCCCC2)cc1 ?
TDP1 cell CPT: 11.6µM*; HT1080-NT tox: -5.5%; uPA generation: -14.7%; TDP1 cell noCPT: 14.6µM*; IL-1B inflam inh: 36.6; HT1080 IDH1KD tx: -26.7%

Results for Cc1ccc2nc(/C=C/c3cccc(F)c3)ccc2c1 ?
TDP1 cell CPT: 1.2%; HT1080-NT tox: 5.5%; uPA generation: -1.7%; TDP1 cell noCPT: inconclusive; IL-1B inflam inh: 6.1; HT1080 IDH1KD tx: -17.8%

Results for CCOC(=O)COc1cc(N2C(=O)CSCC2=O)c(Cl)cc1Cl ?
TDP1 cell CPT: -7.9%; HT1080-NT tox: 5.7%; uPA generation: 1.2%; TDP1 cell noCPT: -3.9%; IL-1B inflam inh: -98.8*; HT1080 IDH1KD tx: 0.0%

How did CN(CC1(C)CCCO1)S(=O)(=O)c1ccc(Cl)c(S(N)(=O)=O)c1 (configuration not stated) do in these assays?
TDP1 cell CPT: inconclusive; TDP1 cell noCPT: -2.3%

How did COc1cccc(N2CCN(c3ncnc4c3[nH]c3ccc(F)cc34)CC2C)c1 (configuration not stated) do in these assays?
TDP1 cell CPT: 1.64µM*; HT1080-NT tox: 6.51µM*; uPA generation: -11.9%; TDP1 cell noCPT: 1.64µM*; IL-1B inflam inh: -112.0*; HT1080 IDH1KD tx: 7.31µM*

What do the screens show for `CCn1c(-c2ccccc2F)nc2cc(C(=O)N3CCNC(=O)C3CC(=O)OC)cc(NC(C)=O)c21` (configuration not stated)?
TDP1 cell CPT: -3.1%[9.04 µM]; TDP1 cell noCPT: 0.9%

What do the screens show for `O=C(NC(c1cccnc1)c1ccc2c(c1)OCO2)C1CCN(CCOc2ccc(Cl)cc2Cl)CC1` (configuration not stated)?
TDP1 cell CPT: -44.9%; HT1080-NT tox: inconclusive; TDP1 cell noCPT: inconclusive; IL-1B inflam inh: -67.5*; HT1080 IDH1KD tx: 18.4µM*

What do the screens show for `Cc1ccc(NC(=O)c2ccc(F)c(S(=O)(=O)NCCc3ccccc3)c2)cc1F`?
TDP1 cell CPT: 20.6µM*; TDP1 cell noCPT: 23.1µM*

How did CC[C@H](C)/C=C(C)/C=C/C(=O)Cc1cc(O)c(C)c(O)c1C=O do in these assays?
TDP1 cell CPT: inconclusive; HT1080-NT tox: -7.3%; uPA generation: 3.8%; TDP1 cell noCPT: inconclusive; IL-1B inflam inh: -10.4; HT1080 IDH1KD tx: -12.4%

How did CCOc1ccccc1NC(=O)C(OC(=O)c1cc(C)oc1C)c1ccccc1 (configuration not stated) do in these assays?
TDP1 cell CPT: inconclusive; HT1080-NT tox: -7.6%; uPA generation: 3.8%; TDP1 cell noCPT: 18.4µM*; IL-1B inflam inh: 0.0; HT1080 IDH1KD tx: -10.7%

How did CCCC1=Nc2cc(C(=O)N3CCC(C)CC3)ccc2Sc2ccc(C)cc21 do in these assays?
TDP1 cell CPT: -4.0%; TDP1 cell noCPT: -20.7%

How did c1coc(CNc2nc3ccccc3n2CCN2CCOCC2)c1 do in these assays?
TDP1 cell CPT: -5.0%; HT1080-NT tox: 0.0%; uPA generation: 1.3%; TDP1 cell noCPT: -15.3%; IL-1B inflam inh: 12.3; HT1080 IDH1KD tx: 1.5%

How did NC1=NC[C@H](Cc2ccccc2)N1CCc1cccc(F)c1 do in these assays?
TDP1 cell CPT: 13µM*; HT1080-NT tox: 1.8%; uPA generation: -0.9%; TDP1 cell noCPT: 11.6µM*; IL-1B inflam inh: -25.9; HT1080 IDH1KD tx: -3.5%

How did COC(=O)c1ccc(Cn2cnc3nc4c(cc3c2=O)CCCC4)cc1 do in these assays?
TDP1 cell CPT: 3.2%; TDP1 cell noCPT: 9.1%

What do the screens show for `COc1cccc(N2CCN(S(=O)(=O)c3cn(C)c(C)n3)CC2)c1`?
TDP1 cell CPT: -6.8%; TDP1 cell noCPT: -2.9%

What do the screens show for `C[n+]1ccc(/C=C/c2c[nH]c3ccc(F)cc23)cc1`?
TDP1 cell CPT: 1.64µM*; HT1080-NT tox: -15.9%; uPA generation: -4.3%; TDP1 cell noCPT: 0.82µM*; IL-1B inflam inh: 31.3; HT1080 IDH1KD tx: inconclusive
